TDP1 cell CPT – DT40-hTDP1 cell growth loss with CPT. chicken DT40 Tdp1-/-;hTDP1 cells + 20 nM CPT, ATP luminescence, 48 h. Potency, µM (top dose mostly 46.2 µM), usual class: inhibitors. 420,000 compounds, 12% hits; further: nearly all actives have a fitted effect of over 55% in size
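Chicken DT40 Tdp1-/- cells complemented with human TDP1, 400 cells/well, exposed to compounds plus 20 nM camptothecin for at least 48 h at 37 C; viability read as ATP content by CellTiter-Glo luminescence.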
HT1080-NT tox – kills 2HG-producing HT-1080-NT fibrosarcoma cells; HT-1080-NT fibrosarcoma viability, CellTiter-Glo ATP luminescence, 48 h; Potency, µM (top dose mostly 46.1 µM), usual class: cytotoxic; 360,000 compounds, 1.6% hits; AID 686970;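 further: NT is the 2HG producing partner of a matched IDH1 knockdown line; nearly all actives have a fitted effect of over 55% in size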
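Toxicity toward the 2HG-producing NT line was scored as %Activity, normalised to DMSO and no-cell wells, from CellTiter-Glo luminescence after 48 hours' treatment.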
IL1B secr inh – inflammasome signaling inhibition, IL-1 beta readout; THP-1 LPS/ATP IL-1B secretion, AlphaLISA, 16 h; active compounds read low; activity change, % at 57.5 µM; 360,000 compounds, 4.7% hits; AID 743279; in the data active means activity change below about -50%; inconclusive means mostly about -30% to -49%
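THP-1 cells pretreated 1 hr with compounds (up to 57.5 uM final), then stimulated with LPS (250 ng/mL final) plus ATP (1.25 mM final); secreted IL-1B measured by AlphaLISA after 16 hr, decreased signal indicating inhibition.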
HT1080 IDH1KD tx – kills HT-1080 cells with IDH1 knockdown; 360,000 compounds, 2% hits; Potency, µM (series often up to 46.1 µM), usual class: cytotoxic; HT-1080 IDH1 knockdown viability, ATP luminescence, 48 h
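% activity derives from luminescence (CellTiter-Glo), normalised to DMSO and no-cell wells. HT-1080-IDH1KD cells, 750/well, had 48 h compound exposure at 37 °C.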
TDP1 cell noCPT – qHTS for Inhibitors of human tyrosyl-DNA phosphodiesterase 1 (TDP1): qHTS in cells in absence of CPT; DT40 Tdp1-/- hTDP1 cells, no CPT, ATP luminescence, 48 h; Potency, µM (doses to about 46.2 µM), actives largely listed as inhibitors; 420,000 compounds, 15% hits; AID 686978, 2013; further: nearly all actives have a fitted effect of over 55% in size
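Luminescent ATP content (CellTiter-Glo) served as the growth readout. Knockout chicken DT40 cells expressing human TDP1 were exposed to compounds without camptothecin for a minimum 48 hr at 37 °C.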
Hits are given with their value; . = inactive; ? = inconclusive; / = not tested or not shown; [ ] = dose if it differs, or a comment. This is a sample that favours compounds with a hit; in the whole collection about 19% have one here. Unless noted, the call rests on the fitted dose curve; in most records, active means well fitted curve in the direction sought with a large enough effect; inconclusive means small, poorly fitted or top-dose-only effect, or another doubt; inactive means no such curve, though single readings can be large; an effect the other way counts as inactive or inconclusive.

SMILES | TDP1 cell CPT | HT1080-NT tox | IL1B secr inh | HT1080 IDH1KD tx | TDP1 cell noCPT
COc1ccccc1N(CC(=O)Nc1ccc(Br)cc1F)S(=O)(=O)c1cccs1 | ? | . | -54 | . | ?
Cc1c(C(=O)Nc2ccccc2)sc2nc(-c3ccccc3)cn12 | 18µM | . | ? | . | ?
CC(C)(C)Nc1nc(Cl)nc(N(C#N)CN2C(=O)c3ccccc3S2(=O)=O)n1 | ? | . | -101 | ? | ?
C/C(CCc1ccc2c(c1)OCO2)=N\N=C1\NC(=O)CC(C(=O)Nc2ccccc2F)S1 (stereo not drawn) | . | . | . | . | .
CC(C)Oc1cc(F)ccc1-c1cc(C(=O)NCc2cccs2)[nH]n1 | ? | . | . | . | ?
O=C(O)C(Cc1ccc(Cl)cc1)Sc1nc2ccccc2[nH]1 (stereo not drawn) | . | . | . | . | .
COc1ccc(NS(=O)(=O)c2ccc(C(=O)N(C)Cc3ccc(C)o3)cc2)cc1 | 13µM | .[9.24 µM] | . | . | 14.6µM
COC(=O)CCCC(=O)N1CCCC(C(=O)c2ccccc2SC)C1 (stereo not drawn) | . | . | . | . | .
O=C(Nc1ccccc1)Nc1ccc2nnsc2c1 | 21µM | ? | -95 | ? | 16µM
CCOC1=C(C#N)CC2(CC1)c1ccccc1-c1ccccc12 | ? | . | . | . | 23µM
CC1=NN(C(N)=S)C(=O)C1N=Nc1cccc(Cl)c1 (stereo not drawn) | . | . | . | . | .
COc1ccc(N(C(=O)c2snc(C(N)=O)c2N)C(C(=O)NC2CCCC2)c2cccs2)c(OC)c1 (stereo not drawn) | ? | . | . | . | 21µM
CCCC1/C(=N/O)CC(c2ccccc2)NC1c1ccccc1 (stereo not drawn) | ? | ? | -98 | ? | 4.1µM
CN(C)CCCN(C(=O)c1ccc(S(=O)(=O)N2CCc3ccccc3C2)cc1)c1nc2c(F)cc(F)cc2s1 | ? | . | ? | . | ?
COCCCn1c(C)nc2c(c1=O)c1nc3ccccc3nc1n2CCc1ccccc1 | ? | ? | . | . | 16µM
COc1ccccc1N1CCN(C(=O)C2CCN(S(=O)(=O)c3ccccc3)CC2)CC1 | . | . | . | . | .
CCOC(=O)[C@]12CCC=C1N(Cc1cccc3ccccc13)C(=O)[C@H](CC(=O)NCc1ccc(C)o1)C2 | 16µM | ? | . | ? | 23µM
Cc1ccc(-c2cn3c(n2)sc2cc(C(=O)NCCC4=CCCCC4)ccc23)c(C)c1 | 16µM | / | / | / | 16µM
CC(=O)Nc1cccc(-c2ccnc3c2CC(C(=O)Nc2ccc4c(c2)OCO4)O3)c1 (stereo not drawn) | 2.91µM | ? | . | 2.31µM | 4.61µM
CCN(CC)C(=O)C1=C(C)N(Cc2ccc(OC)cc2)C(=O)C(CC(=O)NCC2CCCCC2)C1 (stereo not drawn) | ? | . | . | . | 21µM
COc1ccc(CNc2oc(COc3cccc(C)c3)nc2C#N)cc1 | 4.1µM | / | / | / | ?
COc1ccc2c(c1OC)c(=O)n1c3ccc(OC(C)C(=O)NCCN4CCOCC4)cc3c3ccnc2c31 (stereo not drawn) | 16µM | . | ? | . | 23µM
CCOC(=O)c1sc(=NC(=O)c2c(F)cccc2F)n(C)c1C | . | . | . | . | .
O=C(CCc1nc2sc3c(c2c(=O)[nH]1)CCCC3)Nc1ccccc1Cl | ? | . | . | . | ?
Cc1ccccc1NC(=O)c1sc2nc3c(cc2c1N)CN(Cc1ccccc1)CC3 | ? | / | / | / | 18µM
SMILES | TDP1 cell CPT | HT1080-NT tox | IL1B secr inh | HT1080 IDH1KD tx | TDP1 cell noCPT
CCOC(=O)CSc1nc(C)c(C(C)=O)cc1C#N | . | . | . | . | .
O=C(NCc1ccccc1)NC(=O)c1ccc(Cl)cc1 | . | . | . | . | .
CC[C@]12c3[nH]c4ccc(Cl)cc4c3CCN1C(=O)[C@@H](CC(=O)NCCc1ccccn1)C[C@@H]2C(=O)N1CCN(C(=O)c2ccco2)CC1 | . | . | . | . | ?
O=C(Nc1ccc(Cl)cn1)C1CCCN1S(=O)(=O)c1ccc(Cl)cc1 (stereo not drawn) | ? | . | . | . | .
COc1ccc(C2CC(c3ccccc3O)=NN2C(=O)c2ccccc2)cc1OC (stereo not drawn) | ? | . | . | . | .
CCCc1nc(C(C)(C)O)c(C(=O)OCc2oc(=O)oc2C)n1Cc1ccc(-c2ccccc2-c2nn[nH]n2)cc1 | . | / | / | / | ?
COc1cccc(C(O)c2nc(-c3cccc(C(F)(F)F)c3)cs2)c1 (stereo not drawn) | . | . | . | . | 0.58µM
CCCCn1nnnc1SCC(=O)Nc1ccc(N(C)C)cc1 | . | . | . | . | .
Cn1c(CCN2CCCCC2)nc2cc(NC(=O)COc3ccc([N+](=O)[O-])cc3)ccc21 | . | . | ? | ? | 18µM
C=CCn1cc(CN2CCC(C(=O)Nc3ccc(Oc4cccnc4)cc3)CC2)c(C)n1 | . | . | . | . | .
CCCCCC(=O)N1CCN(S(=O)(=O)c2ccc3c(c2)OCCO3)CC1 | . | . | . | . | .
COc1cccc(C2=CC(c3ccc(N(C)C)cc3)n3nnnc3N2)c1 (stereo not drawn) | 20.6µM | . | . | ? | 13µM
CC(C)C[C@H]1CN(CCCC[C@H]2CNC(=O)C(=O)N2CCc2ccc(O)cc2)C(=O)C(=O)N1Cc1ccccc1 | . | . | . | . | .
Cc1ccc(NCC(=O)NNC2=NCCC2)c(C)c1 | . | . | . | . | .
CC1/C(=N/O)CC(c2ccccc2)NC1c1ccccc1 (stereo not drawn) | ? | . | . | . | ?
COc1ccc2cc3c(N)nn(C(=O)c4ccccc4[N+](=O)[O-])c3nc2c1 | 2.6µM | . | / | . | 2.3µM
Cc1ccc(C(CNS(=O)(=O)c2ccc(F)cc2C)N2CCN(C)CC2)cc1 (stereo not drawn) | 18µM | . | . | . | ?
O=S1(=O)CCOC[C@H](CC2CCCCC2)N1Cc1cccc(C(F)(F)F)c1 | ? | . | . | . | 18µM
c1ccc2nc3c(cc2c1)CCCCC3 | 18µM | . | . | . | 13µM
CN1CCN(C2=C(Cl)C(=O)N(c3ccc(Cl)c(Cl)c3)C2=O)CC1 | 29µM | ? | ? | ? | ?
COc1c(C)cc(C(=O)C2CCCN(C(=O)c3ccc4cc[nH]c4c3)C2)cc1C (stereo not drawn) | . | . | . | . | .
Cc1ccc(S(=O)(=O)NNC(=O)c2ccc(F)cc2)cc1 | . | . | . | . | .
C=CCn1c(CNC(=O)c2cccs2)nnc1SCc1ccc(Cl)cc1Cl | ? | . | ? | . | ?
CC(C)c1ccc(/C=C(\c2nc3ccccc3[nH]2)S(=O)(=O)c2ccccc2)cc1 | 4.61µM | 5.17µM | -103.3 | 3.26µM | 4.61µM
COc1ccc(-c2csc(NC(=O)CSCc3c(C)noc3C)n2)cc1OC | ? | . | ? | . | 9.2µM
COCc1cc(C)nc(SCC(=O)Nc2cccc(C)c2C)c1C#N | . | . | . | . | .
O=S(=O)(c1ccccc1Cl)N1CCC(Cc2ccccc2)CC1 | . | . | . | . | .
CCCNC1=C(N(C(C)=O)c2cccc(F)c2)C(=O)c2ccccc2C1=O | 2.6µM | 8.2µM | -84 | 4.6µM | 2.1µM
